This is an account of results in PubChem BioAssay (EPA / NIEHS).

Structures are written as SMILES. Inconclusive results are not listed. Activity calls are given as the source filed them. Rule for the calls, unless noted: active = hit-call score of the fitted dose curve at least 0.9, where 1 is the maximum; inconclusive = response in the unintended direction; inactive = score below 0.9.

Read-out in experiment [1]: Intercellular Adhesion Molecule 1 (ICAM1), ICAM1 (gene 3383)
Briefly: BSK_3C_ICAM1: BioMAP Diversity Plus: 3C Assay for Intercellular Adhesion Molecule 1 (ICAM1) Biomarker Activity (AID 2283003; active = hit-call score of the fitted dose curve at least 0.9, where 1 is the maximum; inactive = score below 0.9). Conditions: primary human endothelial cells (HUVEC); actives raise or lower the signal. Put shortly:
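ELISA readout of ICAM1 in human umbilical vein endothelial cells in the 3C system, taken 24 h post-dose. Gain or loss of signal versus DMSO was fitted in both directions, with SRB total-protein staining run in parallel.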

Experiment [2] has as its target Retinoic acid receptor alpha (Homo sapiens) (UniProt P10276). Briefly: ATG_RARa_TRANS: Attagene TRANS-FACTORIAL HepG2 Assay for human Retinoic Acid Receptor alpha (RARa) (AID 2283005). A digest of the protocol:
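Reporter transcripts, measured by RT-PCR with fluorescent labeling and capillary electrophoresis after 24 h dosing, reflect activity of an exogenous human RARa–GAL4 fusion in transiently transfected HepG2. Fitted for increase relative to DMSO.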

A short description of experiment [3]: BSK_3C_Proliferation: Cell Proliferation Assessment in the BioMAP Diversity Plus: 3C Assay (AID 2283006; active = hit-call score of the fitted dose curve at least 0.9, where 1 is the maximum; inactive = score below 0.9;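 for AC50: potency may reflect either rise or fall in cell number versus DMSO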). Conditions: primary human endothelial cells (HUVEC). Put shortly:
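Proliferation as total protein: sulforhodamine B (0.1%) stain of TCA-fixed subconfluent human umbilical vein endothelial cells, absorbance 560 nm, 48 h after dosing. Activity fitted in both directions against DMSO baseline.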

In experiment [4] the target is Peroxisome proliferator-activated receptor gamma (Homo sapiens) (UniProt P37231). As to the kind of experiment: ATG_PPARg_TRANS: Attagene TRANS-FACTORIAL HepG2 Assay for human Peroxisome Proliferator-activated Receptor-gamma (PPARg) (AID 2283007). Put shortly: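 Liver-derived HepG2 cells expressing an exogenous NR-Gal4 chimera alongside GAL4-UAS reporter genes; 24 h exposure. Fluorescence of reporter RT-PCR products, separated by capillary electrophoresis, gives mRNA induction relative to DMSO.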
Peroxisome proliferator-activated receptor gamma (Homo sapiens), sequence (P37231 whole entry, looked up, the tested form may be a part): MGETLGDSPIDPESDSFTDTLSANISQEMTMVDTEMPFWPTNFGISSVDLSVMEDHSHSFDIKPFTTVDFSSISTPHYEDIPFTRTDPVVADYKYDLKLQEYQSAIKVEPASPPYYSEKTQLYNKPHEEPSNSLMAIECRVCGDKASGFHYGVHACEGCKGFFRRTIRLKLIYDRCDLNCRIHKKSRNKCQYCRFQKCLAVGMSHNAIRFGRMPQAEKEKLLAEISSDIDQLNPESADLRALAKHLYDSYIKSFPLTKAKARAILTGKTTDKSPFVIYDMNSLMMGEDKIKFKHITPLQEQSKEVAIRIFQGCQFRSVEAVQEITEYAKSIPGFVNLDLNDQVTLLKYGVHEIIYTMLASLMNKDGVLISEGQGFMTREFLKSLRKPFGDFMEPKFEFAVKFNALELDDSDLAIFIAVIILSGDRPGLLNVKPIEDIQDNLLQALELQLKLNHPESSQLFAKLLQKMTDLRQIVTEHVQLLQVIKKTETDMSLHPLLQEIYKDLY

Experiment [5] deals with human Retinoic Acid Receptor gamma (RARg), RARG (gene 5916) (UniProt P13631). As to the kind of experiment: ATG_RARg_TRANS: Attagene TRANS-FACTORIAL HepG2 Assay for human Retinoic Acid Receptor gamma (RARg) (AID 2283009). Put shortly: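 Transactivation of exogenous RARg-Gal4 fusion measured as reporter transcript induction after 24 h in transfected HepG2 cells. RNA reverse-transcribed, amplified, fluorescently labeled and resolved by capillary electrophoresis; increase relative to DMSO.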
human Retinoic Acid Receptor gamma (RARg), RARG (gene 5916), sequence (P13631 whole entry, looked up, the tested form may be a part): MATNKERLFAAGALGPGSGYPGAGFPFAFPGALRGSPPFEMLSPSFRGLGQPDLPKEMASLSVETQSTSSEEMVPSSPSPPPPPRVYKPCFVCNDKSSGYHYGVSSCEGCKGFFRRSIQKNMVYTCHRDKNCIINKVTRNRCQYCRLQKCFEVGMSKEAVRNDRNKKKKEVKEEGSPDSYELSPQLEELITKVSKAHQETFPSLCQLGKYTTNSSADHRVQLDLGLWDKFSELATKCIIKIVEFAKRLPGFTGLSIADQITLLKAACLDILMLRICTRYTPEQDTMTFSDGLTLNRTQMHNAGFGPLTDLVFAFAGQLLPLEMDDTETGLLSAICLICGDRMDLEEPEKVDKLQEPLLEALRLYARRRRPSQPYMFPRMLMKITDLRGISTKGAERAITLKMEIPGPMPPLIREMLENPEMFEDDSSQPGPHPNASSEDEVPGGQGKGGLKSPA

Experiment [6] deals with human RAR-related Orphan Receptor gamma (RORg), RORC (gene 6097) (UniProt P51449). Briefly: ATG_RORg_TRANS: Attagene TRANS-FACTORIAL HepG2 Assay for human RAR-related Orphan Receptor gamma (RORg) (AID 2283011). A digest of the protocol: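 Chimeric RORg-Gal4 transactivation in transfected HepG2; 24 h exposure; RT-PCR/capillary electrophoresis readout of reporter mRNA, DMSO baseline.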
human RAR-related Orphan Receptor gamma (RORg), RORC (gene 6097), sequence (P51449 whole entry, looked up, the tested form may be a part): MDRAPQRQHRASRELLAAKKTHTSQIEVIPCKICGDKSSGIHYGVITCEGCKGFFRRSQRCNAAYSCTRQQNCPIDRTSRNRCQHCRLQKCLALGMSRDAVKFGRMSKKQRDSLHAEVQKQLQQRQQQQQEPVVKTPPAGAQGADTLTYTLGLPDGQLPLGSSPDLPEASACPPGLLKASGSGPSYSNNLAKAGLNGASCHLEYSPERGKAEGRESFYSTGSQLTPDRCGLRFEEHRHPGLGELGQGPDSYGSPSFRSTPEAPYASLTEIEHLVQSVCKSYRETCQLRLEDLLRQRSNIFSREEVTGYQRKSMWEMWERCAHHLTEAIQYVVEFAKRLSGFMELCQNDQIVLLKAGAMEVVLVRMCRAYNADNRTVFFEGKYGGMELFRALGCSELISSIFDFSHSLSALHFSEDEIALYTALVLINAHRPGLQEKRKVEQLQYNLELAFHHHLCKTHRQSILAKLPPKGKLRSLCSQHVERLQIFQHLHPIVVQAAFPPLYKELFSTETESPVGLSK

The target of experiment [7] is Nuclear receptor subfamily 1 group I member 2 (Homo sapiens) (UniProt O75469). As to the kind of experiment: ATG_PXR_TRANS: Attagene TRANS-FACTORIAL HepG2 Assay for human Pregnane X Receptor (PXR) (AID 2283008). Put shortly: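 Multiplexed TRANS reporter panel in HepG2; this component tracks PXR-Gal4-driven reporter mRNA after 24 h dosing, measured by RT-PCR with capillary electrophoresis fluorescence, fitted against DMSO.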
Nuclear receptor subfamily 1 group I member 2 (Homo sapiens), sequence (O75469 whole entry, looked up, the tested form may be a part): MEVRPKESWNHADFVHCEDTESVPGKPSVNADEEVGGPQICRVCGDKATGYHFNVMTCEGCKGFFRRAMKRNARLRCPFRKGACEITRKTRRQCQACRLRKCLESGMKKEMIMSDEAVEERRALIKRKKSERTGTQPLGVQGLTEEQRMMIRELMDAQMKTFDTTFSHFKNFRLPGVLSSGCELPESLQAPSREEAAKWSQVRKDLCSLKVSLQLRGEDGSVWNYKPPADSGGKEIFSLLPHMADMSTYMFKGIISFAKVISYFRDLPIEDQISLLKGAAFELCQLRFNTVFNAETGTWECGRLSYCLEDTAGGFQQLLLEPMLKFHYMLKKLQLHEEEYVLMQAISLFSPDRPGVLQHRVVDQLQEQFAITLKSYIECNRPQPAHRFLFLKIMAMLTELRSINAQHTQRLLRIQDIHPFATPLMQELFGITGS

For experiment [8], the target named is human Retinoic Acid Receptor beta (RARb), RARB (gene 5915) (UniProt P10826). Briefly: ATG_RARb_TRANS: Attagene TRANS-FACTORIAL HepG2 Assay for human Retinoic Acid Receptor beta (AID 2283004). A digest of the protocol:
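Fluorescent capillary-electrophoresis detection of GAL4-UAS reporter mRNA defines the endpoint, with induction over DMSO-treated wells scored as activity. Transiently transfected human hepatoma HepG2 cells expressing exogenous NR–Gal4 proteins are exposed to test chemicals for 24 h.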

For experiment [9], the target named is human RAR-related Orphan Receptor beta (RORb), RORB (gene 6096) (UniProt Q92753). Briefly: ATG_RORb_TRANS: Attagene TRANS-FACTORIAL HepG2 Assay for human RAR-related Orphan Receptor beta (RORb) (AID 2283010). A digest of the protocol: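 Read-out is reporter mRNA induction, quantified by RT-PCR with fluorescent capillary electrophoresis, 24 h post-dose in transiently transfected HepG2 expressing exogenous NR-Gal4 chimera. Activity fitted upward versus DMSO.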
human RAR-related Orphan Receptor beta (RORb), RORB (gene 6096), sequence (Q92753 whole entry, looked up, the tested form may be a part): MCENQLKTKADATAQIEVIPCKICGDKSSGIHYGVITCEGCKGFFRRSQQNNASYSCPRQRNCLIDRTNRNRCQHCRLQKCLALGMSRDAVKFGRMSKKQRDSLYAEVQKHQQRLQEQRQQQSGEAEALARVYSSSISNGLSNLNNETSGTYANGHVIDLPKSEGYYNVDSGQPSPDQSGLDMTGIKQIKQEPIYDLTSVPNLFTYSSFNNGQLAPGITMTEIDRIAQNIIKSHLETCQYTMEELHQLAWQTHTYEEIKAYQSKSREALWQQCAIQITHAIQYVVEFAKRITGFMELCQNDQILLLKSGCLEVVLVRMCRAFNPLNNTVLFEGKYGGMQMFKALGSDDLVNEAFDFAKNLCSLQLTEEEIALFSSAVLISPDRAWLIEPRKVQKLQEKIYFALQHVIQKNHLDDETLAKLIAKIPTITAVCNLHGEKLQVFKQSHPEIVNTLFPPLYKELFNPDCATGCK

Retinoic acid receptor alpha (Homo sapiens), sequence (P10276 whole entry, looked up, the tested form may be a part): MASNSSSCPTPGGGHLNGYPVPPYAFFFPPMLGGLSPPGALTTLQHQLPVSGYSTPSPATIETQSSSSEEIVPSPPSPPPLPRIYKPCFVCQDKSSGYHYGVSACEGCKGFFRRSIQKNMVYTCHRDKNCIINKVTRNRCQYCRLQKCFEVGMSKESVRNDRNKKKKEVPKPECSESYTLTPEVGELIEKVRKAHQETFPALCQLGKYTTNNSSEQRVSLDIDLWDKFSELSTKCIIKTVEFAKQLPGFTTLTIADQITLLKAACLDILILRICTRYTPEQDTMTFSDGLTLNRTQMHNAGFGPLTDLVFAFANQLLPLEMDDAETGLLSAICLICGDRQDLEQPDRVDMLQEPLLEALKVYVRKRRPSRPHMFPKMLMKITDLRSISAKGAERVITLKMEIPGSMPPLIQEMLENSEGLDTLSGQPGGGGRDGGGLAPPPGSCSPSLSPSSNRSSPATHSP
human Retinoic Acid Receptor beta (RARb), RARB (gene 5915), sequence (P10826 whole entry, looked up, the tested form may be a part): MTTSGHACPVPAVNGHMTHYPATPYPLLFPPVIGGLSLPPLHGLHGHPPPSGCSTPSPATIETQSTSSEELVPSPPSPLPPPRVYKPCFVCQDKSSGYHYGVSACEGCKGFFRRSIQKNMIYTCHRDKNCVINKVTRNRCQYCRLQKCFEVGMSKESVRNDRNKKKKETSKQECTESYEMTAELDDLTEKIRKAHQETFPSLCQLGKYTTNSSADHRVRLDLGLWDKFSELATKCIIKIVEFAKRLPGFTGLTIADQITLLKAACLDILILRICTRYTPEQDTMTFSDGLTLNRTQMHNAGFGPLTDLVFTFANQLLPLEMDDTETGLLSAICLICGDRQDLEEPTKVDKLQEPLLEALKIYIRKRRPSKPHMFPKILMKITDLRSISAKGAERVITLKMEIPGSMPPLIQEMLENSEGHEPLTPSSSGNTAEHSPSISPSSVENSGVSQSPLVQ

For the molecule `Nc1ccc(Oc2ccc(N)cc2)cc1`, the result in [1], in experiment [2], in [3], in experiment [4], in experiment [5] and in experiment [6] was inactive.

Turning to `Clc1ccc(C(c2ccc(Cl)cc2)C(Cl)Cl)cc1`, the AC50 (in general, the midpoint of the concentration-response curve, whichever way the signal moves) in experiment [3] was 15.3 µM (active); in experiment [7] it was 7.96 µM (active). Further, the result in experiment [4] was inactive.

`CN(C)c1ccc(C(=O)c2ccc(N(C)C)cc2)cc1`: the results for the concentration at half-maximal activity (AC50) in experiment [3] and in experiment [4] were 1.68 µM (active) and 6.44 µM (active), respectively. Also, the molecule was called inactive in experiment [7] and in experiment [6].

Regarding `O=P(OCCCl)(OCCCl)OCCCl`, the molecule was classed as inactive in experiment [8], in experiment [2], in experiment [3], in [4], in [7] and in experiment [5].

Consider `CC(C)COC(=O)c1ccccc1C(=O)OCC(C)C`, for which the result in experiment [1] was inactive. For the same molecule, the AC50 is 28.6 µM (active) in experiment [3] and 44.6 µM (active) in experiment [4].

On to `CN(C)c1ccccc1`, for which the outcome in experiment [1], in experiment [3] and in [9] was inactive.

Take `Cc1ccc(N)c(N)c1`: the result in experiment [1], in experiment [7], in [5] and in experiment [9] was inactive. In addition, the AC50 in experiment [3] is 2.11 µM (active).

With `CCC(C)c1ccc(O)cc1` (stereo unspecified), the outcome in experiment [1], in experiment [3] and in [7] was inactive.

`CCCCCCCCn1sccc1=O`: the half-maximal activity concentration (AC50) is 11.7 µM (active) in [1], 0.796 µM (active) in experiment [3], 9.45 µM (active) in experiment [4] and 10.7 µM (active) in [7]. Further, the outcome in [6] was inactive.

On to `Cc1ccc(N=C=O)cc1N=C=O`, for which the result in [8], in [2], in experiment [5] and in experiment [6] was inactive. Also, the AC50 in [3] was 13.9 µM (active).

For the molecule `CCCCC(CC)COC(=O)c1ccc(C(=O)OCC(CC)CCCC)c(C(=O)OCC(CC)CCCC)c1` (stereo unspecified), the result in experiment [8], in experiment [3], in experiment [7] and in experiment [9] was inactive.

With `Brc1ccc(Oc2ccccc2)cc1`, the outcome in experiment [3], in experiment [4] and in experiment [7] was inactive.

Turning to `Clc1ccccc1Cl`, the result in experiment [1], in experiment [3] and in experiment [4] was inactive.

As for `CCCCCCCCOC(=O)c1ccc(C(=O)OCCCCCCCC)c(C(=O)OCCCCCCCC)c1`, the outcome in experiment [8], in experiment [2], in experiment [3] and in experiment [4] was inactive.

Regarding `CCCCCOC(=O)c1ccccc1C(=O)OCCCCC`, in experiment [1], the outcome was inactive. In addition, the AC50 in experiment [3] is 19.1 µM (active); in experiment [4], 49.7 µM (active); in experiment [7], 27.9 µM (active).

For `[O-][Cl+]O`, the result in [3] and in experiment [7] was inactive.

As for `CC(C)(C)OOC(C)(C)CCC(C)(C)OOC(C)(C)C`, the half-maximal activity concentration (AC50) in [8] was 24.7 µM (active). The result in experiment [3] and in [7] was inactive.

In the case of `c1ccc(C2CO2)cc1` (stereo unspecified), the result in experiment [3], in [4] and in experiment [6] was inactive.

Regarding `CS(=O)(=O)NC(=O)c1cc(Oc2ccc(C(F)(F)F)cc2Cl)ccc1[N+](=O)[O-]`, the molecule was called inactive in experiment [8], in experiment [2], in experiment [3], in experiment [5] and in experiment [6]. In addition, the AC50 in experiment [4] was 30.3 µM (active); in [7] it was 7.65 µM (active).

In the case of `Cc1ccc(N)cc1`, the outcome in experiment [1], in experiment [3], in experiment [9] and in [6] was inactive.

For the molecule `C[N+](C)(C)CC1CO1` (stereo unspecified), the result in experiment [1], in [3] and in experiment [9] was inactive.

With `c1ccc(N=Nc2ccccc2)cc1`, the result in experiment [1], in [3] and in experiment [7] was inactive. Further, the AC50 in experiment [4] was 43 µM (active).

With `C=CCc1ccc2c(c1)OCO2`, the result in experiment [1], in experiment [3], in experiment [4] and in experiment [7] was inactive.

For the molecule `CC(C)N(Cc1ccccc1)C(=O)C(C)(C)C`, the result in experiment [1], in [8], in [3] and in experiment [6] was inactive. In addition, in [7], the half-maximal activity concentration (AC50) is 0.556 µM (active).

On to `Oc1ccccc1Cl`, for which the outcome in experiment [1], in [3], in experiment [4] and in [7] was inactive.

Regarding `[Cl-].[Cl-].[Hg+2]`, the result in experiment [1], in [4], in experiment [7], in experiment [9] and in experiment [6] was inactive. In addition, in experiment [3], the half-maximal activity concentration (AC50) was 32.6 µM (active).
